High-throughput results as filed in PubChem BioAssay.
KB-3-1 tox = KB-3-1 parental cell cytotoxicity | Potency, µM (titrated, usually from 46.1 µM), actives largely listed as cytotoxic | KB-3-1 viability, CellTiter-Glo ATP luminescence, 72 h | 400,000 compounds, 1.4% hits | AID 1347075; further: on the % scale 0 is the no-effect control and ±100 the full control effect; nearly all actives have a fitted effect of over 60% in size
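Using CellTiter-Glo luminescence, growth of non-resistant KB-3-1 adenocarcinoma cells is assessed 72 h after pin-tool compound addition at 37 °C. Normalized responses across the concentration series yield fitted curves.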
HT1080 IDH1KD tx = toxicity to HT-1080 IDH1 knockdown cells (counter line); HT-1080 IDH1 knockdown viability, ATP luminescence, 48 h; Potency, µM (highest dose often 46.1 µM), without a hit: at the highest dose activity, negative = toxicity, actives largely listed as cytotoxic; 360,000 compounds, 2% hits;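 further: 0% = DMSO wells and -100% = cell-free medium wells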
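Using the IDH1-knockdown HT-1080 line run in the same batch and compound series as the NT line, viability after 48 h at 37 °C was determined by CellTiter-Glo luminescence and expressed as % activity.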
MCF10A rereplic = DNA re-replication induction in MCF 10a cells | MCF 10A DNA re-replication, Hoechst nuclear intensity, 48 h | Potency, µM (top dose mostly 46.1 µM), for the others: at the top dose activity, positive = re-replication, most hits filed as activators | 350,000 compounds, 2.9% hits; further: % of control where 0% means no effect; nearly all actives have a fitted effect of over 50% in size
SW480 rereplic = DNA re-replication induction in SW480 cells. 340,000 compounds, 1.8% hits. Potency, µM (top dose mostly 46.1 µM), inactives show at the highest dose re-replication activation, most hits filed as activators. SW480 DNA re-replication, Hoechst DNA content imaging, 48 h. AID 624297; further: % of control where 0% means no effect; nearly all actives have a fitted effect of over 55% in size
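Compounds, transferred as 23 nL by pin tool, were incubated with cells for 48 hr; DNA content per nucleus was then quantified by Hoechst staining and fluorescence plate imaging.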
KB-V1 cytotox = KB-V1 MDR subline cytotoxicity; Potency, µM (top dose mostly 46.1 µM), most hits filed as cytotoxic; AID 1347076; KB-V1 MDR cells viability, CellTiter-Glo, 72 h; 400,000 compounds, 3.4% hits; further: on the % scale 0 is the no-effect control and ±100 the full control effect; nearly all actives have a fitted effect of over 60% in size
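Readout: CellTiter-Glo luminescence, 10 min after addition. Cells: KB-V1 MDR subline, 72 h at 37 degrees C with compound. Analysis: corrected, normalized data fitted to concentration-effect curves.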
HT1080-NT tox = kills 2HG-producing HT-1080-NT fibrosarcoma cells | HT-1080-NT fibrosarcoma viability, CellTiter-Glo ATP luminescence, 48 h | Potency, µM (doses to about 46.1 µM), for the others: top-dose activity, negative = less viability, usual class: cytotoxic | 360,000 compounds, 1.6% hits;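 further: NT is the 2HG producing partner of a matched IDH1 knockdown line; 0% = DMSO-treated cells and -100% = media-only wells without cells; nearly all actives have a fitted effect of over 55% in size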
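Compounds were tested in concentration-response format on HT-1080-NT cells for 48 hours at 37 degrees C. Cell viability came from CellTiter-Glo luminescence; curves were classified by r2, response magnitude and activity.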
* marks the source's active call; other numbers are inactive results; i = inactive; ? = inconclusive; nt = no result given; ! = not active in a repeat; [ ] = remark or other dose. Sampled rows, rich in hits. Any-hit rate of the full collection: about 8%. The call rests on the fitted dose curve; in most records, active means well fitted curve in the direction sought with a large enough effect; inconclusive means small, poorly fitted or top-dose-only effect, or another doubt; inactive means no such curve, though single readings can be large; an effect the other way counts as inactive or inconclusive. Potency means the concentration at half of the fitted maximal effect.

SMILES | KB-3-1 tox | HT1080 IDH1KD tx | MCF10A rereplic | SW480 rereplic | KB-V1 cytotox | HT1080-NT tox
CN(Cc1ccccc1)c1ccc(C=O)cc1 | i | nt | nt | nt | i | nt
CN(C)c1ccc(P(=O)(OCc2ccccc2)C(O)c2ccc(Br)cc2)cc1 (stereo not given) | i | 2% | 9% | -16% | i | -11%
O=C(Cc1ccccc1)N1CCCC(c2nc(-c3ccc(S(=O)(=O)N4CCCC4)cc3)no2)C1 (stereo not given) | i | 6% | -6% | -3% | 9.2µM* | -7%
COc1ccc(-c2nnc(SCC(=O)Nc3cccc(Cl)c3)o2)cc1 | ? | -30% | ? | 2% | 16µM* | ?
O=C1CSC2(CCN(CCCN3c4ccccc4Sc4ccc(Cl)cc43)CC2)N1 | nt | nt | 19µM* | 7% | nt | nt
COc1ccc(NC(=O)C(C)N2c3cccc4cccc(c34)S2(=O)=O)cc1OC (stereo not given) | 18µM* | ? | 8.2µM* | 13µM* | 5.2µM* | ?
COc1ccc(-c2cn3cc(C(F)(F)F)cc(Cl)c3n2)cc1 | ? | ? | 24% | 18µM* | ? | ?
CCOc1ccc(NC(=O)CSc2nc3ccccc3c(=O)n2CCC(=O)NC2CCCCC2)cc1 | i | nt | nt | nt | i | nt
COc1ccc(C(C(=O)NC2CCCCC2)N(Cc2ccco2)C(=O)c2snc(C(N)=O)c2N)cc1 (stereo not given) | ? | -1% | ? | 12% | 16µM* | -3%
COc1cc(/C=C/C(=O)OCC(=O)NCc2ccc(F)cc2)ccc1O | ? | ? | 15µM* | 8.2µM* | 16µM* | ?
CCCn1c(-c2ccc(OC)cc2)nc2ccccc21 | ? | ? | 24% | 27% | 18µM* | -17%
CCN(CC)CCNC(=O)c1ccc(-c2nc(CS(=O)(=O)c3ccc(C)cc3)c(C)o2)cc1 | i | nt | nt | nt | i | nt
O=C(Nc1ccc(Cl)c(C(F)(F)F)c1)Nc1nnc(-c2ccncc2)s1 | ? | nt | nt | nt | i | nt
NC(=O)c1nsc(C(=O)N(c2ccccc2)C(C(=O)NCc2ccc(F)cc2)c2ccc(O)cc2)c1N (stereo not given) | i | -23% | 13µM* | ? | i | -23%
COc1cc(NC(=S)Nc2cccc(Cl)c2Cl)c(OC)cc1Cl | i | 2% | 8% | 2%[9.22 µM] | i | 2%
COc1ccc(OC)c(NC(=O)Nc2cccc3ccccc23)c1 | i | 9% | ? | -2% | 7.3µM* | 2%
CCOC(=O)c1c(CSC(=N)N)n(-c2ccc(Br)cc2)c2cc(Br)c(OC(C)=O)cc12 | i | -7% | 10µM* | ? | i | 13%
Cc1nn(-c2ccccc2)c(C)c1C(=O)NCc1cccs1 | i | 14% | 1% | -108% | i | 7%
COc1ccc(-c2cc(C(=O)Nc3ccccc3O)c3ccccc3n2)cc1OC | i | 3% | 10% | ? | ? | -3%
C=CCn1c(-c2ccc(Cl)cc2)c[nH]c1=S | 21µM* | -8% | 18% | ? | 23µM* | 0%
CCSc1nc(CC)c2c(c1C#N)CCCC2 | i | 14% | -4% | 0.52µM* | i | -3%
CCS(=O)(=O)N1CCCC(c2nc(-c3cccc(OC)c3)no2)C1 (stereo not given) | i | 2% | 0% | -6% | i | 4%
CCOc1ccc2[nH]c(=O)c(CN(CCc3ccccc3)C(=O)N3CCCC3)cc2c1 | i | -5% | -11% | 2% | i | -3%
CC(=O)c1c(C)oc2ccc(N(C(=O)c3ccncc3)S(=O)(=O)c3ccc(F)cc3C)cc12 | ? | nt | nt | nt | i | nt
O=C(Oc1ccc(-c2nnco2)cc1)c1ccco1 | i | 14% | -16% | -34% | i | 17%
SMILES | KB-3-1 tox | HT1080 IDH1KD tx | MCF10A rereplic | SW480 rereplic | KB-V1 cytotox | HT1080-NT tox
CCCNc1nc(C)cc(-c2cc(-c3ccccc3)on2)n1 | i | 15% | 61% | -34% | i | 9%
CCOC(=O)c1c(-c2ccccc2)csc1NC(=O)CSc1nc(C)cc(C)n1 | i | -13% | ? | 0% | i | -9%
S=C(N/N=C/c1ccccc1Cl)Nc1ccccc1 | i | 4µM* | 10% | ? | i | 14µM*
Cc1csc(SCC(=O)Nc2cccc(C)c2C)n1 | i | 10% | -3% | -2% | 16µM* | -1%
O=C(CN1C(=O)/C(=C\c2cccc(F)c2)Oc2ccccc21)N1CCN(c2ccccn2)CC1 | ? | 5% | 9% | -67% | i | 16%
O=C1c2cc([N+](=O)[O-])cc3cc([N+](=O)[O-])cc(c23)C(=O)N1c1ccccn1 | i | -15% | ? | 21µM* | i | -3%
CCC(C)NC(=O)CC(NS(=O)(=O)c1ccc(C)cc1)c1ccc(OC)cc1 (stereo not given) | i | 11% | -81% | -692% | 8.2µM* | 0%
CC(C)(c1ccccc1)c1ccc(OCC(O)CN2CCCC2)cc1 (stereo not given) | ? | ? | ? | 16µM* | i | ?
Cc1c(NC(=O)C(C)OC(=O)c2ccc([N+](=O)[O-])cc2Cl)c(=O)n(-c2ccccc2)n1C (stereo not given) | i | 0% | -1% | ? | i | 3%
Cc1cccc(Oc2nc(-c3ccccn3)nc3ccccc23)c1 | i | 16µM* | 5% | 79% | ? | ?
c1ccc(-c2csc(N3CCOCC3)n2)cc1 | i | -1% | 10% | 2% | i | 25%
CN(CCC(=O)Nc1ccc(Cl)cc1)Cc1ccccc1 | ? | 15µM* | 1% | -3% | i | 21µM*
CCCCCC(=O)N1C[C@@H](O)[C@H](n2cc(-c3ccc(F)cc3)nn2)C[C@@H]1c1ccc(Cl)cc1 | ? | ? | nt | nt | ? | -24%
Cc1ccc(S(=O)(=O)N(CC(=O)N2CCN(c3ccccc3F)CC2)C2CCCCC2)cc1 | ? | -11% | 10% | 4% | 4.6µM* | -1%
COc1ccc(-c2ccc(C(=O)NCc3ccc(F)c(F)c3)c3occc23)c(C)c1 | i | ? | nt | nt | i | ?
Cc1cc(C(=O)NCCN2CCN(c3cccc(Cl)c3)CC2)n(-c2ccccc2)n1 | 15µM* | 16µM* | 26µM* | 8.2µM* | i | 8.2µM*
